Inconclusive results are not listed. Values without a mark were called inactive. The source made the active and inactive calls. The call rests on the fitted dose curve; in most records, active means well fitted inhibition curve with a large enough effect; inconclusive means small, poorly fitted or top-dose-only effect; inactive means flat fitted curve, though single readings scatter.
Experiment: CHOP2 Reporter Counterscreen Assay for Inhibitors of Ubiquitin-specific Protease USP2a;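 further: activated enterokinase alone at 50 pM in a cell-free format rather than USP2a or CHOP2; nearly all actives have a fitted effect of over 55% in size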
Settings: purified enterokinase, fluorogenic substrate, 485/531 nm; series mostly up to 38.3 µM; activity change, negative = inhibition: at the top concentration
Summary of the method: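 Cell-free counterscreen with pre-activated enterokinase alone (50 pM final) in 20mM Tris-HCl pH 8.0, 2mM CaCl2, 2mM beta-mercaptoethanol, 0.05% CHAPS; compound preincubation 30 min RT, reporter substrate 25nM final, fluorescence read after 10 min (Ex 485/Em 531).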
On the % scale 0 is the no-effect control and ±100 the full control effect; potency means the concentration at half of the fitted maximal effect.

Row | SMILES | activity change, negative = inhibition | Potency
1 | Cc1ccc(NC(=O)c2onc(C)c2Cl)cc1 | -0.102% | –
2 | COC(=O)C1Sc2[nH]c(=O)sc2C(c2ccc(Cl)cc2)C1C(=O)OC (stereo not given) | -1.17% | –
3 | CCO[C@H]1OC(C(=O)N2CCCCCCC2)=C[C@@H](c2ccc(C(F)(F)F)cc2)[C@@H]1CCCO | -1.04% | –
4 | CCOC(=O)Cn1c(=O)oc2cc(S(=O)(=O)Nc3cc(Cl)ccc3OC)ccc21 | 7.82% | –
5 | CC(=O)Nc1ccc(NC(=O)[C@@H](NC(=O)c2cccc(C)c2)C(C)C)cc1 | 1.53% | –
6 | CCC(C)NC(=O)C1CN(S(=O)(=O)c2ccccc2)CCN1S(=O)(=O)c1ccccc1 (stereo not given) | -0.106% | –
7 | O=C(CCS(=O)(=O)c1ccc(Br)s1)NC1CCCC1 | 0.117% | –
8 | CCOC(=O)C1CCCN(CC(=O)Nc2c(C(=O)OC)[nH]c3ccc(C)cc23)C1 (stereo not given) | -2.91% | –
9 | CSC1=NCCN1C(=O)Cc1ccc(F)cc1 | -0.64% | –
10 | N#CC(c1ccccc1)c1ccc(C(=O)c2ccc(F)cc2)cc1 (stereo not given) | -2.54% | –
11 | Cc1ccc(C(=O)CSc2nnc(CNc3nc(-c4ccccc4)cs3)n2C)cc1 | -7.24% | –
12 | COc1cccc(N2CCN(C(=O)CN(C)S(=O)(=O)c3ccc4c(c3)CCC(=O)N4)CC2)c1 | 8.91% | –
13 | COc1ccccc1NC(=O)N1CCN(c2ccccn2)CC1 | 0.312% | –
14 | COc1ccc(CCN2CC(C#N)=C3c4cc(OC)c(OC)cc4CCN3C2)cc1OC | 1.78% | –
15 | Cc1ccc2[nH]c(=O)c(COC(=O)c3ccccn3)cc2c1 | 5.1% | –
16 | COCCN1Cc2cccc(C(=O)N3CCN(c4cc(C)ccc4C)CC3)c2C1=O | -2.08% | –
17 | COc1cc(C(=O)OCC(=O)Nc2c(F)c(F)c(F)c(F)c2F)cc(OC)c1OC | -0.4% | –
18 | CC(=O)N1c2c(cc(Br)cc2S(=O)(=O)NCc2cccnc2)CC1C (stereo not given) | 2.91% | –
19 | Cc1cc(NS(=O)(=O)c2ccc(Nc3nc(-c4ccc(C)c(C)c4)cs3)cc2)no1 | -14.2% | –
20 | O=C(NNC(=O)c1cc2ccccc2cc1O)Nc1ccccc1F | 0.199% | –

Row | SMILES | activity change, negative = inhibition | Potency
21 | CCC(C)NC(=O)CSC1=Nc2ccccc2C2=NC(c3ccccc3)C(=O)N12 (stereo not given) | 4.16% | –
22 | CC(C)OCCCNC(=O)c1c(N)n(/N=C/c2ccccn2)c2nc3ccccc3nc12 | -2.23% | –
23 | O=C(Cc1ccc(S(=O)(=O)N2CCOCC2)s1)Nc1nc2c(s1)CCCC2 | – | 10 µM (active)
24 | CSc1ncccc1C(=O)OCC(=O)N1CCOCC1 | 14.9% | –
25 | COc1ccccc1N1CCN(c2cc(C)nc3nc(C)nn23)CC1 | 2.05% | –
26 | Cn1ccc(=Nc2ccc(NC(=O)c3ccc(N=c4ccn(C)c5ccc([N+](=O)[O-])cc45)cc3)cc2)cc1 | -2.45% | –
27 | COc1ccc(C(=O)OCC(=O)c2c[nH]c3ccccc23)c(OC)c1 | -3.08% | –
28 | Cc1cccc(-c2nnc3n2N=C(c2ccc(Br)cc2)CS3)c1 | -1.47% | –
29 | CCCCC1CCC(C(=O)Nc2ccc(S(=O)(=O)Nc3nccs3)cc2)CC1 (stereo not given) | -23.2% | –
30 | CCOc1cc(N2CCOCC2)c(OCC)cc1NC(=O)Cc1cn2ccsc2n1 | 5.43% | –
31 | CCn1cc(C(=O)N2CCOCC2)c(=O)c2cc(S(=O)(=O)N(C)C)ccc21 | 5.99% | –
32 | O=C(OCC1OC(n2ncc(=O)[nH]c2=O)C(OC(=O)c2ccccc2)C1OC(=O)c1ccccc1)c1ccccc1 (stereo not given) | – | 7.94 µM (active)
33 | CCc1cc2c(=O)c(-n3cnc4ccccc43)coc2cc1O | -1.67% | –
34 | CC(C)N(C(=O)c1sc2cc([N+](=O)[O-])ccc2c1Cl)C(C)C | 11% | –
35 | CCCSCCCNC(=O)CC1Oc2ccccc2NC1=O (stereo not given) | -2.32% | –
36 | COc1cccc(OC)c1-c1nn2c(-c3cc(-c4ccccc4)n[nH]3)nnc2s1 | – | 5.62 µM (active)
37 | Cc1cccc(NC(=S)NCc2ccc3c(c2)cc(C)n3C)c1C | 2.98% | –
38 | CC(C)c1ccc(CCNC(=O)c2ccc([N+](=O)[O-])cc2)cc1 | 0.268% | –
39 | C=CC[C@H](CC(=O)N(CCO)Cc1ccccc1)C(=O)N[C@H](C)COC(=O)[C@@H](CC=C)CC(=O)OC(C)(C)C | 0.348% | –
40 | O=C(Nc1nc(-c2ccco2)c(-c2ccco2)s1)C1CC(=O)N(c2ccc3c(c2)OCCO3)C1 (stereo not given) | – | 4.47 µM (active)
